These results are taken from the supplement of paper PMC3545927.

This assay concerns the target furin, P09958. Nature of the assay: furin cleavage Z-score vs untreated control; higher = more cleavage, active = 3.5 or more, inactive = 1 or less, 8 variable residues between constant flanks. In short, it runs like this:
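Abundance of DNA freed from bead-bound 8-mer peptide–cDNA fusions by purified furin was measured as sequencing read counts after PCR adapter tagging. Cutting ran 7.5, 15 or 30 min in 0.01 ml of 50 mM HEPES pH 7.5 with CaCl2 and NaCl at 1:10 enzyme:substrate. The cleavage Z-score expresses these log counts against furin-free reactions after lowess adjustment and median absolute deviation scaling.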

This is one part of the list. The true hit rate is not given.

Chain of furin, P09958 (P09958 whole entry, the tested form may be a part): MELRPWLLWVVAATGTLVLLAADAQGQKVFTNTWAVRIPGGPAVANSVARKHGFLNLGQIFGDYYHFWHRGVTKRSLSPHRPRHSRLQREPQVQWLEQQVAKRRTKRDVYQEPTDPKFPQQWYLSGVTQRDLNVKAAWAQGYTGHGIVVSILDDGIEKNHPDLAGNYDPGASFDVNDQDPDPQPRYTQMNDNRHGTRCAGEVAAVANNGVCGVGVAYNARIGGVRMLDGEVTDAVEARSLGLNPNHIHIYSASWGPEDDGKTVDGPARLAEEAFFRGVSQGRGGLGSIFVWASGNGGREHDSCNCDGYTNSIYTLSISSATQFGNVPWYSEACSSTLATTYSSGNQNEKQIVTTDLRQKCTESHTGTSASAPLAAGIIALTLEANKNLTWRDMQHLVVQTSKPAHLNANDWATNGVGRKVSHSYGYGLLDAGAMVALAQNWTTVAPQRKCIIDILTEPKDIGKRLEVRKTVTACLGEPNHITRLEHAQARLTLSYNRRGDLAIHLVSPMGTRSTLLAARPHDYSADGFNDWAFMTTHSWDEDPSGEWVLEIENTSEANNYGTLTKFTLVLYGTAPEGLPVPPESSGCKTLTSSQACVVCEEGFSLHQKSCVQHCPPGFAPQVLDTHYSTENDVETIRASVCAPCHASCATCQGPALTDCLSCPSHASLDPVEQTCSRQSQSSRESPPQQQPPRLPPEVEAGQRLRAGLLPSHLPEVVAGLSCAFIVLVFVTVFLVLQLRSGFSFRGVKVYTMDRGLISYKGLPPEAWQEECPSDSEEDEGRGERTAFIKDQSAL

Regarding CATTPCSGSHAGNASASA [HC1935], the “furin cleavage Z-score” value reads like this: (7.5 min) -1.54 (inactive); (15 min) -0.464 (inactive); (30 min) -0.211 (inactive).

For CAAFSLHSYSAGNASASA [HC1606], the “furin cleavage Z-score” value (7.5 min) is 0.00727 (inactive), the “furin cleavage Z-score” value (15 min) is -0.749 (inactive) and the “furin cleavage Z-score” value (30 min) was -0.113 (inactive).

For CAQTPCSGSWAGNASASA [HC1842], the “furin cleavage Z-score” value runs as follows: (7.5 min) -1.2 (inactive); (15 min) -0.187 (inactive); (30 min) -0.763 (inactive).

CARVSRSVRKAGNASASA [FS-293]: the “furin cleavage Z-score” value runs as follows: (7.5 min) 2.18; (15 min) 4.8 (active); (30 min) 5.93 (active).

On to CARVLRSDGKAGNASASA [FS-2102], for which the “furin cleavage Z-score” value runs as follows: (7.5 min) 1.54; (15 min) -0.134 (inactive); (30 min) 1.59.

As for CAAAFRFKRKAGNASASA [FS-1109], the “furin cleavage Z-score” value by setting is: (7.5 min) 9.75 (active); (15 min) 11.5 (active); (30 min) 9.51 (active).

As to CARFGRFWKKAGNASASA [FS-2921], the “furin cleavage Z-score” value reads like this: (7.5 min) -0.769 (inactive); (15 min) 0.759 (inactive); (30 min) -0.706 (inactive).

With CARVSRLAGRAGNASASA [FS-3126], the “furin cleavage Z-score” value by setting is: (7.5 min) -0.719 (inactive); (15 min) -0.0593 (inactive); (30 min) -1.13 (inactive).

Consider CACQQRFKRKAGNASASA [FS-1516], for which the “furin cleavage Z-score” value by setting is: (7.5 min) 9.6 (active); (15 min) 8.5 (active); (30 min) 7.56 (active).

Consider CADVFVLNNTAGNASASA [HC428], for which the “furin cleavage Z-score” value by setting is: (7.5 min) 0.596 (inactive); (15 min) 0.292 (inactive); (30 min) 1.32.

In the case of CAEFVTSTWVAGNASASA [HC2167], the “furin cleavage Z-score” value is 0.46 (inactive) (7.5 min), -0.556 (inactive) (15 min) and 1.32 (30 min).

Regarding CASTRCSAHLAGNASASA [HC2513], the “furin cleavage Z-score” value runs as follows: (7.5 min) -0.269 (inactive); (15 min) 0.477 (inactive); (30 min) 0.507 (inactive).

For the sequence CAADVVDGAGAGNASASA [CS8], the “furin cleavage Z-score” value runs as follows: (7.5 min) 0.136 (inactive); (15 min) 0.768 (inactive); (30 min) -0.146 (inactive).

With CATVSRFRKAAGNASASA [FS-731], the “furin cleavage Z-score” value (7.5 min) was 4.07 (active), the “furin cleavage Z-score” value (15 min) was 6.77 (active) and the “furin cleavage Z-score” value (30 min) is 7.8 (active).

For CAGPQRQKKAAGNASASA [FS-1201], the “furin cleavage Z-score” value (7.5 min) is -1.12 (inactive), the “furin cleavage Z-score” value (15 min) was -0.885 (inactive) and the “furin cleavage Z-score” value (30 min) was determined as 1.12.

With CATVSSEANAAGNASASA [HC1364], the “furin cleavage Z-score” value is -0.827 (inactive) (7.5 min), -1.5 (inactive) (15 min) and -0.39 (inactive) (30 min).

For CAGWIRSRKAAGNASASA [FS-1529], the “furin cleavage Z-score” value was -0.333 (inactive) (7.5 min), 0.0867 (inactive) (15 min) and 1.14 (30 min).

CAGPSRFRKAAGNASASA [FS-162]: the “furin cleavage Z-score” value was 5.12 (active) (7.5 min), 5.93 (active) (15 min) and 5.05 (active) (30 min).

In the case of CAWPHRSRKAAGNASASA [FS-574], the “furin cleavage Z-score” value was 0.887 (inactive) (7.5 min), 1.32 (15 min) and -0.0044 (inactive) (30 min).

Turning to CAEVVLSTWVAGNASASA [HC124], the “furin cleavage Z-score” value (7.5 min) is -1.79 (inactive), the “furin cleavage Z-score” value (15 min) was 0.00773 (inactive) and the “furin cleavage Z-score” value (30 min) is -0.313 (inactive).

As for CATPLPAPNYAGNASASA [HC1196], the “furin cleavage Z-score” value reads like this: (7.5 min) -2.54 (inactive); (15 min) -0.301 (inactive); (30 min) -1.86 (inactive).

As to CAAPAVQTNWAGNASASA [HC1034], the “furin cleavage Z-score” value reads like this: (7.5 min) 0.577 (inactive); (15 min) -0.967 (inactive); (30 min) -0.703 (inactive).

On to CASFSIFLLAAGNASASA [HC247], for which the “furin cleavage Z-score” value (7.5 min) was 0.168 (inactive), the “furin cleavage Z-score” value (15 min) is -0.433 (inactive) and the “furin cleavage Z-score” value (30 min) was -0.472 (inactive).

For CARDRRRLEQAGNASASA [FS-2483], the “furin cleavage Z-score” value reads like this: (7.5 min) -1.86 (inactive); (15 min) 0.963 (inactive); (30 min) -0.511 (inactive).

On to CARALRSATQAGNASASA [FS-3182], for which the “furin cleavage Z-score” value runs as follows: (7.5 min) -0.644 (inactive); (15 min) -0.755 (inactive); (30 min) 1.8.

Turning to CARLSRDSLQAGNASASA [FS-2998], the “furin cleavage Z-score” value by setting is: (7.5 min) -0.269 (inactive); (15 min) -1.05 (inactive); (30 min) 1.09.

As for CARKLRGETVAGNASASA [FS-2969], the “furin cleavage Z-score” value runs as follows: (7.5 min) -1.81 (inactive); (15 min) -0.954 (inactive); (30 min) -0.18 (inactive).

Take CARKLRSLEQAGNASASA [FS-3193]: the “furin cleavage Z-score” value reads like this: (7.5 min) 8.09 (active); (15 min) 8.14 (active); (30 min) 8.28 (active).

Take CARKLRDVLQAGNASASA [FS-2215]: the “furin cleavage Z-score” value (7.5 min) is 2.04, the “furin cleavage Z-score” value (15 min) was 4.73 (active) and the “furin cleavage Z-score” value (30 min) was 4.95 (active).
